The values that follow come from PubChem BioAssay.

Molecules are shown by their SMILES. The source made the active and inactive calls. Unless noted, how the calls were made is not given here.

A short description of test [1]: Brca1-Bard1 BiLC signal decrease – luminescence, single concentration, counter-screen for Mdm2/MdmX interaction inhibitor project, confirmation (AID 504668). Particulars: Brca1/Bard1 bimolecular luciferase complementation counterscreen, at 8 µM, stronger effect = higher value.
The target of test [2] is PEG-3 (UniProt Q6IN02). Put plainly: inhibition of PEG-3 promoter-driven reporter – cell-based, HeLa, luciferase, CREF/GAPDH counter-screen panel, dose response (AID 624167). The note with it: CREF/GAPDH counter-screens; HeLa PEG-Prom luciferase reporter, overnight, run 1, dose range 1, at 100 µM (top of the series) unless noted. On the technique in general: The purpose of a counterscreen is to sort out artefacts and off-target activity.
Sequence of PEG-3 (Q6IN02 whole entry, looked up): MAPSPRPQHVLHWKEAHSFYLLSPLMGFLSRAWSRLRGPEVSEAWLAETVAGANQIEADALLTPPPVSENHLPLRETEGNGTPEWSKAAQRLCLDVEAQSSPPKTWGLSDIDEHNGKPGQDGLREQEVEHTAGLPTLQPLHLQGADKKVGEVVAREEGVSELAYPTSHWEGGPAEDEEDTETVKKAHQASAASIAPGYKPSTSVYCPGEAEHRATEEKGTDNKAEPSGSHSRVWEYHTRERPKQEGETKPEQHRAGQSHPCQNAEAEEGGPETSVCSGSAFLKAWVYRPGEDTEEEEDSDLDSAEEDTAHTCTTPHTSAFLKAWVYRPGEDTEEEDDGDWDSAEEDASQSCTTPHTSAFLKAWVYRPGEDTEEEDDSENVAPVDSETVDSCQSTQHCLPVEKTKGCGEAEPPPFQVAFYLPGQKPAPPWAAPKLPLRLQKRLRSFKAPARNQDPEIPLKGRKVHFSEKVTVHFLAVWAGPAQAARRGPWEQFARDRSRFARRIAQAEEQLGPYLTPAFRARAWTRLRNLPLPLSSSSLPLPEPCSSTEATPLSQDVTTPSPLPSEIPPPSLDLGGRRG

Test [3] addresses PEG-3 (UniProt Q6IN02). The test is described as above. The note with it: CREF/GAPDH counter-screens; HeLa PEG-Prom luciferase reporter, overnight, run 2, dose range 1, at 100 µM (top of the series) unless noted.
Test [4] has as its system Rat fibroblasts (CREF). Described as above. The note with it: CREF/GAPDH counter-screens; run 1, dose range 1, at 100 µM (top of the series).
Test [5] concerns Rat fibroblasts (CREF). Described as above. The note with it: CREF/GAPDH counter-screens; run 2, dose range 1, at 100 µM (top of the series).
Test [6] is described as follows: NFkB reporter suppression in cystic fibrosis bronchial cells – cell-based, uHTS hits, panel, cytotoxicity readout, dose response (AID 624344). Particulars: CF bronchial epithelial cells, PAF-induced NFkB reporter inhibition, with PAF, run 1; at 79 µM (top of the series) unless noted.
Assay in test [7]: as above
Particulars: CF bronchial epithelial cells, PAF-induced NFkB reporter inhibition, with PAF, run 2; at 79 µM (top of the series) unless noted.

Test [8] has as its target Tumor necrosis factor receptor superfamily member 10B (Homo sapiens) (UniProt O14763). Put plainly: viability loss of caspase-8 NB7 cells with TRAIL – with/without TRAIL, luminescence panel, confirmation (AID 651596; in the data active means activity above about 50%). Particulars: NB7 neuroblastoma + caspase-8, TRAIL sensitization, NB7 Caspase-8, with TRAIL, mean of runs, at 10 µM, stronger effect = higher value.
Assay in test [9]: as above
The note with it: NB7 neuroblastoma + caspase-8, without TRAIL, NB7 Caspase-8, without TRAIL, mean of runs, at 10 µM.

Sequence of Tumor necrosis factor receptor superfamily member 10B (Homo sapiens) (O14763 whole entry, looked up): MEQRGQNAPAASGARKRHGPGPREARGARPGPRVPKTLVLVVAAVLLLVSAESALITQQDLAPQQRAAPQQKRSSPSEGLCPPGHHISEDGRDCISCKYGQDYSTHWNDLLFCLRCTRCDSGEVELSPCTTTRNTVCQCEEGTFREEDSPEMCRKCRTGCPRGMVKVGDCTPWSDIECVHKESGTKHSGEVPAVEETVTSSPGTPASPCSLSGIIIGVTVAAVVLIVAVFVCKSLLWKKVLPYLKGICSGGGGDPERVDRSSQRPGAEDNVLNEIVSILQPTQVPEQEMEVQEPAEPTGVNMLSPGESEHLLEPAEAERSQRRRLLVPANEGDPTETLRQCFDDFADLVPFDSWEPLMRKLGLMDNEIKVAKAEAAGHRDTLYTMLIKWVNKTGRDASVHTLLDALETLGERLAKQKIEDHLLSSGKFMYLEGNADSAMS

On to `Cc1ccc(C(=O)Nc2cc3ccccc3oc2=O)cc1`, for which the inhibition (as a rule, the drop in the measured response relative to a control, in per cent) in [1] was 31.8% (active); in the test with PEG-3 [2], 84.5%; with PEG-3 [3], 78.7%; in the test with Rat fibroblasts (CREF) [4], 84.6%; in the test on Rat fibroblasts (CREF) [5], 87.1%.

With `OCCCNc1ncnc2scc(-c3ccc(Cl)cc3)c12`, the inhibition is 33.2% (active) in [1], 115% in test [6] and 103% in test [7].

On to `Cn1c(Oc2ccc(Cl)cc2)c(C=O)c2ccccc21`, for which the inhibition is 34.4% (active) in test [1], 104% in test [6] and 109% in [7].

Consider `C=C(C)COc1ccc(-c2[nH]ncc2-c2ccc(OC)cc2)c(O)c1`, for which the inhibition in [1] is 28.9% (active); in [6], 114%; in test [7] it was 105%.

Take `O=C(NC1=NCCS1)C1COc2ccccc2O1` (stereo not drawn): the inhibition was 34% (active) in [1]; 96.4% with PEG-3 [2]; 97.6% with PEG-3 [3]; 86.9% with Rat fibroblasts (CREF) [4]; 87.4% with Rat fibroblasts (CREF) [5].

`c1ccc(-c2noc(-c3ccc4c(c3)OCO4)n2)nc1`: the inhibition in test [1] was 29.3% (active); with PEG-3 [2], 91.3%; with PEG-3 [3], 94.5%; with Rat fibroblasts (CREF) [4] it was 95.9%; in the test with Rat fibroblasts (CREF) [5], 95.7%. The activity in test [8] was determined as 93.2%; in test [9], 93.7%.

As to `CN1CCN(c2ncnc3scc(-c4ccccc4Cl)c23)CC1`, the inhibition in [1] was 28.7% (active); in test [6], 113%; in test [7] it was 100%.

With `COc1ccc(-c2cc(=O)oc3c(C)c(OC(=O)c4cccs4)ccc23)cc1`, the inhibition in test [1] was 32.9% (active); in test [6], 66.8%; in test [7], 93%.

As for `CN(C)CCCN(C(=O)c1ccc(C(=O)c2ccccc2)cc1)c1nc2cc3c(cc2s1)OCO3`, the inhibition in [1] is 31.7% (active); in the test with PEG-3 [2], 99.4%; with PEG-3 [3] it was 102%. Also, the activity in test [8] was determined as 46.7%; in test [9], 54.3%.

With `CN(C(=O)OC(C)(C)C)c1ccc(-c2nc3ccccc3s2)cc1`, the inhibition was 24.8% (active) in [1], 96.5% with PEG-3 [2] and 98.2% in the test with PEG-3 [3]. Besides, the activity in test [8] worked out at 92.6%; in test [9] it was 91.2%.

`Cc1cnc(NC(=O)c2ccc3c(c2)OCCO3)s1`: the inhibition in [1] is 28.6% (active); in the test with PEG-3 [2], 98.1%; with PEG-3 [3], 97%; in the test on Rat fibroblasts (CREF) [4], 100%; in the test with Rat fibroblasts (CREF) [5], 99.6%. Further, the activity in test [8] was determined as 98.2%; in [9] it was 98.5%.

As to `CCn1c(Oc2ccccc2F)nc2c1c(=O)n(C)c(=O)n2C`, the inhibition was 23.1% (active) in test [1], 113% in test [6] and 96.5% in test [7].

As for `COC(=O)Cc1[nH]n(-c2nc3ccccc3s2)c(=O)c1C(C)=Nc1ccc(C)cc1`, the inhibition was 32.2% (active) in test [1]; 80.3% with PEG-3 [2]; 83.8% in the test with PEG-3 [3]; 78.5% with Rat fibroblasts (CREF) [4]; 80.2% in the test with Rat fibroblasts (CREF) [5].

`O=C(/C=C/Nc1ccccc1Br)c1ccccn1`: the inhibition in [1] was 24% (active); with PEG-3 [2], 96.6%; in the test with PEG-3 [3], 99.5%; with Rat fibroblasts (CREF) [4], 97.6%; with Rat fibroblasts (CREF) [5] it was 98.9%.

As for `CCOc1ccc(C(=O)O/N=C(\N)c2ccccn2)cc1`, the inhibition in [1] is 33% (active); with PEG-3 [2] it was 98%; with PEG-3 [3], 98.8%; with Rat fibroblasts (CREF) [4] it was 97.8%; with Rat fibroblasts (CREF) [5] it was 98.6%.

As to `Cc1ccc2nc(C(F)(F)F)c(C#N)c(N)c2c1`, the inhibition in [1] was 25.7% (active); in test [6], 114%; in [7] it was 106%.

Take `Cc1ccc(C(=O)O/N=C(\N)c2ccccn2)cc1`: the inhibition was 34% (active) in test [1]; 102% with PEG-3 [2]; 100% with PEG-3 [3]; 100% in the test on Rat fibroblasts (CREF) [4]; 101% in the test on Rat fibroblasts (CREF) [5].

As to `O=C(Nc1ccc([N+](=O)[O-])cc1)C(=O)Nc1cccc(C(=O)O)c1`, the inhibition was 31% (active) in test [1]; 92.5% with PEG-3 [2]; 95% with PEG-3 [3]; 97.5% in the test on Rat fibroblasts (CREF) [4]; 96.8% with Rat fibroblasts (CREF) [5].

As for `Nc1nonc1-n1nnc(C(=O)N/N=C/c2cc(Br)ccc2O)c1CNc1ccccc1`, the inhibition in test [1] is 30.5% (active); with PEG-3 [2] it was 89.3%; with PEG-3 [3] it was 81.9%; in the test with Rat fibroblasts (CREF) [4], 54.5%; with Rat fibroblasts (CREF) [5], 59.3%.

Regarding `CCN(CC)S(=O)(=O)c1ccc(NC(=O)Nc2cccc(C(F)(F)F)c2)cc1`, the values for the inhibition in [1], in [6] and in test [7] were 35.2% (active), 114% and 99.2%, respectively. Moreover, the activity was determined as 82.6% in test [8] and 71.3% in [9].

For the compound `c1cc2[nH]snc2c2nc(C3CC3)nc12`, the figures for the inhibition in test [1], in [6] and in test [7] were 26.4% (active), 101% and 118%, respectively.
